Laboratory results reported in PubChem BioAssay (Tox21).
Records with an inconclusive call do not appear. Calls of active or inactive are those of the source. Unless noted, the call rests on the fitted dose curve; in most records, active means well fitted curve in the direction sought with a large enough effect in the repeat runs; inconclusive means weak or mixed curves; inactive means no such curve, though single readings can be large; an effect the other way counts as inactive or inconclusive.

Experiments:
[1] = molecular target: Thyrotropin receptor (Homo sapiens) (UniProt P16473); experiment: qHTS assay to identify small molecule agonists of the thyroid stimulating hormone receptor (TSHR) signaling pathway (AID 1224843; calls by dose curve; further: nearly all actives have a fitted effect of over 45% in size)
Thyrotropin receptor (Homo sapiens), sequence (P16473 whole entry, looked up): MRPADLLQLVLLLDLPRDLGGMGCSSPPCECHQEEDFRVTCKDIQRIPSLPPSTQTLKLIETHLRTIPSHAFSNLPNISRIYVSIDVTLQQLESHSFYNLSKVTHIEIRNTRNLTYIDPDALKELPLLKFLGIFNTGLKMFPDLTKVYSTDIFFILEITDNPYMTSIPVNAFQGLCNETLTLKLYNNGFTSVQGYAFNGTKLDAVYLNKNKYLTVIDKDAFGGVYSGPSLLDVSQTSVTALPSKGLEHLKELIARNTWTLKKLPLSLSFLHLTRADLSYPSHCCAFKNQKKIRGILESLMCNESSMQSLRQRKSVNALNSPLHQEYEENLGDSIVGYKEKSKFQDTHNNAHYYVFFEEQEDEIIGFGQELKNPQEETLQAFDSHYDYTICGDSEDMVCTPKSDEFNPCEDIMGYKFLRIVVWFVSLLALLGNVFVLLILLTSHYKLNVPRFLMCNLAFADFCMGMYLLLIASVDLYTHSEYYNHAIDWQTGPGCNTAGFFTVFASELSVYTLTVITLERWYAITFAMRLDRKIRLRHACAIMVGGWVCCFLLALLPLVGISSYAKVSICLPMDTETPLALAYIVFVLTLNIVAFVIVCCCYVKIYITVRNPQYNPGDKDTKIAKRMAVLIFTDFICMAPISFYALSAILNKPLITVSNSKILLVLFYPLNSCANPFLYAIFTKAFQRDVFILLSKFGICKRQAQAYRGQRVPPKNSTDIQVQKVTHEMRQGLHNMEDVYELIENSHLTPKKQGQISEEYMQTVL
Outline: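 Agonist-mode screen: TSHR HEK293 cells received test chemicals for half an hour at room temperature, then HTRF cAMP detection reagents for one hour prior to fluorescence measurement. Each chemical ran as a 15-concentration series, triplicated.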

[2] = qHTS assay to identify small molecule agonists of the hypoxia (HIF-1) signaling pathway - cell viability counter screen (AID 1224844; calls by dose curve; further: nearly all actives have a fitted effect of over 50% in size)
Outline: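 Same wells as the HIF-1 reporter screen; ME-180 cells carrying HRE-bla, 17 hr treatment at 37C; CellTiter-Glo luminescence read after 30 min at room temperature.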

[3] = qHTS assay to identify small molecule agonists of H2AX (AID 1224845; active means well fitted activation curve with a large enough effect in the signal ratio in the repeat runs, not every such curve was filed as active; the % refers to the signal ratio)
Outline: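 Wild-type CHO-K1 cells, plated overnight, exposed 3hr at 37C to 15 concentrations (0.76% DMSO final). Lysed, then HTRF anti-pH2AX (S139) cryptate and anti-H2AX-d2 antibodies, 24 hr room temperature; 665/620 nm emission read.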

[4] = qHTS assay to identify small molecule agonists of the hypoxia (HIF-1) signaling pathway (AID 1224846; active means well fitted activation curve with a large enough effect in the signal ratio in the repeat runs, not every such curve was filed as active; the % refers to the signal ratio)
Outline: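 In ME-180 cells bearing an HRE-bla construct, 17 h treatment with DMSO-dissolved compounds at 37C was followed by CCF4-AM loading to quantify reporter induction.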

[5] = qHTS assay to identify small molecule agonists of H2AX - cell viability counter screen (AID 1224847; calls by dose curve; further: top concentration of the series differs between compounds; nearly all actives have a fitted effect of over 30% in size)
Outline: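 CHO-K1 cells plated overnight at 37C, then exposed 3 h at 37C to compounds at 15 concentrations (0.76% DMSO final). Viability by CellTiter-Glo luminescence after 30 min at room temperature.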

[6] = qHTS RealTime-Glo MT Cell Viability Assay in HepG2 cells - 24 hour (AID 1224867); further: nearly all actives have a fitted effect of over 50% in size
Outline: (§1)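 Cell number in HepG2 cultures estimated from NanoLuc luminescence generated by metabolic reduction of a prosubstrate by living cells. The homogeneous, nonlytic format allowed repeated reads at 0, 8, 16, 24, 32 and 40 h of compound exposure.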

[7] = qHTS RealTime-Glo MT Cell Viability Assay in HEK293 cells - 32 hour (AID 1224868); further: top concentration of the series differs between compounds; nearly all actives have a fitted effect of over 50% in size
Outline: (§2)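 Homogeneous bioluminescent viability format in HEK293 cells (600 cells/well). Following 5 h at 37 C/5% CO2, 23 nL compound was pintooled; the signal was measured repeatedly during 40 h incubation.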

[8] = qHTS RealTime-Glo MT Cell Viability Assay in HepG2 cells - 40 hour (AID 1224870); further: nearly all actives have a fitted effect of over 50% in size
Outline: (§3)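 HepG2 cells (600/well) mixed with RealTime-Glo MT reagent, settled 5 h at 37 C/5% CO2 before compound addition. Nonlytic NanoLuc luminescence from viable-cell prosubstrate reduction read repeatedly during 40 h treatment at 37 C.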

[9] = A CellTox Green Cytotoxicity Assay to monitor cytotoxicity in HEK293 cells - 40 hour (AID 1224871); further: nearly all actives have a fitted effect of over 45% in size
Outline: (§4)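 Homogeneous no-lysis format: HEK293 cell suspension mixed with CellTox Green reagent, seeded, incubated 5 h at 37 C/5% CO2, then dosed by pintool with compound in DMSO.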

[10] = qHTS RealTime-Glo MT Cell Viability Assay in HEK293 cells - 16 hour (AID 1224872)
Outline: as §2

[11] = qHTS RealTime-Glo MT Cell Viability Assay in HepG2 cells - 8 hour (AID 1224873); further: nearly all actives have a fitted effect of over 55% in size
Outline: as §3

[12] = qHTS RealTime-Glo MT Cell Viability Assay in HEK293 cells - 40 hour (AID 1224874); conditions: RealTime-Glo luminescence; max response: active compounds read low; further: nearly all actives have a fitted effect of over 50% in size
Outline: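 Measured as luminescence from the same continuously cultured HEK293 wells at successive time points (0, 8, 16, 24, 32, 40 h) after compound addition. Reagent present from seeding; dosing at 5 h; incubation 37 C.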

[13] = A CellTox Green Cytotoxicity Assay to monitor cytotoxicity in HepG2 cells - 16 hour (AID 1224876); further: nearly all actives have a fitted effect of over 45% in size
Outline: (§5)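 Fluorescent DNA-binding dye, 600 HepG2 cells/well, 5 h preincubation then compound in DMSO; same plates read at 0–40 h, 37 C.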

[14] = qHTS RealTime-Glo MT Cell Viability Assay in HepG2 cells - 32 hour (AID 1224877); further: nearly all actives have a fitted effect of over 55% in size
Outline: as §1

[15] = A CellTox Green Cytotoxicity Assay to monitor cytotoxicity in HepG2 cells - 24 hour (AID 1224878); further: nearly all actives have a fitted effect of over 45% in size
Outline: as §5

[16] = A CellTox Green Cytotoxicity Assay to monitor cytotoxicity in HepG2 cells - 40 hour (AID 1224879); further: nearly all actives have a fitted effect of over 40% in size
Outline: as §5

[17] = A CellTox Green Cytotoxicity Assay to monitor cytotoxicity in HEK293 cells - 0 hour (AID 1224869); further: nearly all actives have a fitted effect of over 50% in size
Outline: as §4

[18] = A CellTox Green Cytotoxicity Assay to monitor cytotoxicity in HEK293 cells - 24 hour (AID 1224875); further: nearly all actives have a fitted effect of over 45% in size
Outline: as §4

[19] = qHTS assay to identify small molecule agonists of the estrogen related receptor (ERR) signaling pathway from Tox21 library (AID 1224849; calls by dose curve; further: nearly all actives have a fitted effect of over 15% in size); conditions: ERR reporter cell line, ONE-Glo luciferase, 18 h; at 92.4 µM (top of the series) unless noted
Outline: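 Reporter cells (ERR, NTP source) treated with Tox21 10K compounds 18 h, 37 C. Readout: ONE-Glo luminescence, 30 min RT.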
On the % scale 0 is the no-effect control and ±100 the full control effect.

O=C(O)c1ccc(CO)o1
inactive: Potency [1] | Potency [2] | Potency [3] | outcome [4] | Potency [5] | Potency [6] | Potency [7] | Potency [8] | Potency [9] | Potency [10] | Potency [11] | max response [12] -0.778% | Potency [13] | Potency [14] | Potency [15] | Potency [16]

CC(N)CN (stereo unspecified)
inactive: Potency [1] | Potency [2] | Potency [3] | outcome [4] | Potency [5] | Potency [6] | Potency [17] | Potency [8] | Potency [9] | Potency [10] | Potency [11] | max response [12] 2.08% | Potency [18] | Potency [13] | Potency [14] | Potency [15] | Potency [16]

CC(=O)Oc1ccc(C(=C2CCCCC2)c2ccc(OC(C)=O)cc2)cc1
inactive: Potency [1] | Potency [2] | Potency [3] | outcome [4] | Potency [5] | Potency [6] | Potency [17] | Potency [8] | Potency [9] | Potency [10] | Potency [11] | max response [12] 4.82% | Potency [18] | Potency [13] | Potency [14] | Potency [15] | Potency [16]

NC(=O)N(O)[C@@H]1COc2cc(OCc3ccccc3)ccc21
inactive: Potency [1] | Potency [2] | Potency [3] | outcome [4] | Potency [5] | Potency [6] | Potency [17] | Potency [8] | Potency [9] | Potency [10] | Potency [11] | Potency [18] | Potency [13] | Potency [14]

COc1ccc([C@@H]2Sc3ccccc3NC(=O)[C@@H]2O)cc1
inactive: Potency [1] | Potency [2] | Potency [3] | outcome [4] | Potency [5] | activity change, positive = activation [19] -18.7% [at 42.5 µM] | Potency [6] | Potency [17] | Potency [8] | Potency [9] | Potency [10] | Potency [11] | Potency [18] | Potency [13] | Potency [14] | Potency [15]

O=C(O)c1snc(Cl)c1Cl
inactive: Potency [1] | Potency [2] | Potency [3] | outcome [4] | Potency [5] | Potency [6] | Potency [7] | Potency [17] | Potency [8] | Potency [9] | Potency [10] | Potency [11] | max response [12] 13.2% | Potency [18] | Potency [13] | Potency [14] | Potency [15]

CCCCCCCCCCCC[N+](C)(C)CCCS(=O)(=O)[O-]
inactive: Potency [1] | Potency [2] | Potency [3] | outcome [4] | Potency [5] | Potency [6] | Potency [7] | Potency [17] | Potency [8] | Potency [10] | Potency [11] | max response [12] -0.977% | Potency [13] | Potency [14] | Potency [15] | Potency [16]

C=C(C)C(=O)OCCOC(=O)CC(C)=O
inactive: Potency [1] | Potency [2] | Potency [3] | outcome [4] | Potency [5] | Potency [6] | Potency [7] | Potency [8] | Potency [9] | Potency [10] | Potency [11] | max response [12] 1.19% | Potency [18] | Potency [13] | Potency [14] | Potency [15]

C/C(=N/NC(=O)c1ccncc1)C(=O)O
inactive: Potency [1] | Potency [2] | Potency [3] | outcome [4] | Potency [5] | Potency [6] | Potency [7] | Potency [17] | Potency [8] | Potency [9] | Potency [10] | max response [12] 0.452% | Potency [18] | Potency [14] | Potency [15]

COCC(O)CO (stereo unspecified)
inactive: Potency [1] | Potency [2] | Potency [3] | outcome [4] | Potency [5] | Potency [6] | Potency [7] | Potency [17] | Potency [8] | Potency [9] | Potency [10] | Potency [11] | max response [12] -5.25% | Potency [18] | Potency [13] | Potency [14] | Potency [15] | Potency [16]

CC(=O)Nc1ccc(N)cc1
inactive: Potency [1] | Potency [2] | Potency [3] | outcome [4] | Potency [5] | Potency [6] | Potency [7] | Potency [17] | Potency [8] | Potency [9] | Potency [10] | Potency [11] | max response [12] 4.7% | Potency [18] | Potency [13] | Potency [14] | Potency [15] | Potency [16]

Fc1c(F)c(F)c(Br)c(F)c1F
inactive: Potency [1] | Potency [2] | Potency [3] | outcome [4] | Potency [5] | Potency [6] | Potency [7] | Potency [17] | Potency [8] | Potency [9] | Potency [10] | Potency [11] | max response [12] 0.266% | Potency [18] | Potency [13] | Potency [14] | Potency [15] | Potency [16]

CC1=CC(O)CC(C)(C)C1 (stereo unspecified)
inactive: Potency [1] | Potency [2] | Potency [3] | outcome [4] | Potency [5] | activity change, positive = activation [19] 1.93% | Potency [6] | Potency [7] | Potency [17] | Potency [8] | Potency [10] | Potency [11] | max response [12] 8.3% | Potency [13] | Potency [14] | Potency [15]

CN1CCN(c2c(F)cc3c(=O)c(C(=O)O)cn4c3c2OCN4C)CC1
inactive: activation [1] -2.64% [at 19 µM] | activity change, negative = cytotoxicity [2] 3.62% [at 15.8 µM] | activation (H2AX phosphorylation) [3] -2.48% [at 31.6 µM] | activation [4] -0.337% [at 15.8 µM] | activity change, negative = cytotoxicity [5] 0.372% [at 31.6 µM] | activity change, negative = cytotoxicity [6] 3.52% [at 15.8 µM] | activity change, negative = cytotoxic [7] 1.18% [at 15.8 µM] | cytotoxicity [17] -13.4% [at 15.8 µM] | activity change, negative = cytotoxic [8] -3.22% [at 15.8 µM] | cytotoxicity increase [9] -7.47% [at 15.8 µM] | activity change, negative = cytotoxicity [10] 1.07% [at 15.8 µM] | max response [12] 2.93% | activity change [18] -4.87% [at 15.8 µM, active compounds read high] | cytotoxicity increase [13] -5.53% [at 15.8 µM] | activity change, negative = cytotoxic [14] -0.186% [at 15.8 µM] | cytotoxicity [15] -1.37% [at 15.8 µM] | cytotoxicity increase [16] -7.78% [at 15.8 µM]
